Experimental data: PubChem BioAssay AID743262 (National Center for Advancing Translational Sciences (NCATS), 2014)
In all, about 1,300 compounds went through this assay and about 25 (2%) were called active. Another 9% or so got no clear call; they are omitted. Calls come from the whole dose curve; as a rule, active = well fitted activation curve with a large enough effect; inconclusive = small, poorly fitted or top-dose-only effect; inactive = flat fitted curve, though single readings scatter. Only a selection was taken, and actives are over-represented in it overall.

What follows are compounds tested against Glucagon-like peptide 1 receptor (Homo sapiens) (UniProt P43220) (assay: qHTS of GLP-1 Receptor Agonists: Hit Validation). Details: HEK293 GLP-1R, cAMP-response luciferase, 4-6 h; series mostly up to 46.1 µM; activation: at the top concentration.
Text: The overall goal of this project was to develop a novel assay for discovering small molecule ligands for class B1 G protein-coupled receptors (GPCRs). Very few agonists (or inverse agonists) with generally weak activity for this entire group of physiologically important receptors are known to date. To establish proof-of-principle that this critical bottleneck can be overcome with a suitable screening approach, our studies focused on the class B1 receptor for glucagon-like peptide-1 (GLP-1R), a potential therapeutic target for diabetes and neurodegenerative disease. The assay was developed in a "mix and measure" format using a cell-based functional readout. Toward this goal, stably transfected HEK293 cell clones were established that co-express (i) a cAMP-responsive luciferase reporter gene, and (ii) GLP-1Rs that upon ligand interaction either stimulate (agonists) or inhibit (inverse agonists) luciferase activity. In different cell lines to be used for screening, expressed GLP-1Rs are specifically optimized for high sensitivity detection of either weak agonists (hypersensitive receptor) or inverse agonists (constitutively active receptor mutant). In addition, control cell lines were developed that express either the cAMP-responsive reporter gene without recombinant GLP-1Rs (enabling initial exclusion of GLP-1R independent effects of candidate probes), or the reporter gene together with wild type GLP-1Rs (for confirmation of probe activity at this receptor), or the reporter gene in combination with the constitutively active orphan receptor GPR119 (enabling initial exclusion of GLP-1R independent inhibitory effects of candidate inverse agonists). To that end, this assay was optimized for 1536-well format and screened against the MLSMR. NIH Molecular Libraries Probe Production Network [MLPCN] NIH Chemical Genomics Center [NCGC] Grant: NS064851 PI Name: Martin Beinborn, Tufts Medical Center
In a white solid 1536-well plate, 6 uL of cells are dispensed in DMEM without phenol red, 10% Nu serum, and 1% pen-strep medium. The plates are then incubated for 12 hours at 37 deg C at 5% CO2 before 23 nL of compounds are added. After a 4-6 hr incubation at37 deg C and 5% CO2, 3 uL of detection reagent are added and after a 12 min incubation at RT, a luminescent read is obtained on the ViewLux.
Potency is the fitted concentration of half-maximal effect.
Throughout, for activation: % of control where 0% means no effect.

Sequence of Glucagon-like peptide 1 receptor (Homo sapiens) (P43220 whole entry, looked up): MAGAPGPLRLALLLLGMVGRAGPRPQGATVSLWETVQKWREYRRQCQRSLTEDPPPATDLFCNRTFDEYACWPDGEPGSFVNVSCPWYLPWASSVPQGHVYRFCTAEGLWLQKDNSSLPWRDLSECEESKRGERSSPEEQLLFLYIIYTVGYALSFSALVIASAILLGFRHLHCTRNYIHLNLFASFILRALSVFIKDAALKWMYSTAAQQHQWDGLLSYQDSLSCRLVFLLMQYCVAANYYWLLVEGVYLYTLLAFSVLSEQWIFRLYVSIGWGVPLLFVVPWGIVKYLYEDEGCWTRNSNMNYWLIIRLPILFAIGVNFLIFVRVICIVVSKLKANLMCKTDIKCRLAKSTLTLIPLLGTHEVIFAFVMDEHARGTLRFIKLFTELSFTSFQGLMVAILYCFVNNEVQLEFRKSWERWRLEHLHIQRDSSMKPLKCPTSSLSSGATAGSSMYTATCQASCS

activation, inactive:
CCOc1ccc(C(C)=O)cc1COC(=O)CCc1cc(OC)c(OC)c(OC)c1 1.66%
COc1ccc(C2=Nn3c(nnc3-c3ccccc3)SC2)cc1OC 19.1%
COc1ccccc1Nc1cc(C(=O)NCc2cccnc2)c2ccccc2n1 1.83%
COc1cc2c(cc1OC)C1=C(C#N)CCC(=NC(=O)c3ccc(Cl)cc3)N1CC2 14.6%
COc1cc2c(cc1OC)CN(C(=O)c1ccc(N3CCCC3)c([N+](=O)[O-])c1)CC2 4.86%
CCCn1c2ccc(F)cc2c2nnc(SCCN3CCOCC3)nc21 10.9%
c1ccc(Cn2nnc3c(N4CCC5(CC4)OCCO5)ncnc32)cc1 -0.288%
COc1ccc(Cc2noc(-c3ccc(OC)c(OC)c3)n2)cc1OC 7.14%
COc1ccc(C2=Nn3c(nnc3-c3ccccn3)SC2)cc1OC 29.2%
Nc1nc2sc3c(c2c(=O)s1)CCCC3 19.1%
COc1ccc(C2=NN(C(C)=O)C(c3cccs3)C2)cc1OC (stereo unspecified) 14.1%
Cc1ccccc1Nc1nc(N)nc(-c2oc3ccccc3c2C)n1 23.8%
Clc1ccccc1Nc1nc(NCC2CC2)nc2ccsc12 4.99%
CCOc1ccc(-c2nnc3n2N=C(c2ccc(OC)cc2)CS3)cc1 8.96%
CCOC(=O)C1(C)CCCN(C(=O)c2cc(C)oc2C)C1 (stereo unspecified) -0.718%
COc1cc(SC)ccc1C(=O)OCc1nc2ccsc2c(=O)[nH]1 3.67%
O=C(Nc1ccccc1)OCc1cc(-c2ccccc2Cl)on1 4.56%
COCCNc1nc(Nc2ccccc2Cl)c2sccc2n1 7.08%
O=c1c2c3c(sc2nc(NCCO)n1Cc1ccco1)CCCCC3 6.54%
CCOC(=O)c1c(NC(=O)Cc2ccccc2)sc2c1CCN(CC)C2 1.77%
c1cc2c(cc1C1=Nn3c(nnc3C3CCCCC3)SC1)OCO2 18.3%
Cc1c(C(=O)N(C)C(C)c2ccccn2)oc2c(F)cccc12 (stereo unspecified) 2.69%
CCN=C1S/C(=C\c2cn(CC)c3ccccc23)C(=O)N1CC 26.8%
Fc1ccccc1COc1ccc(Br)cc1CNCc1cccnc1 0.917%
C=CCn1c2ccccc2c(=O)c2cc(C#CC3(O)CCCCC3)ccc21 19.5%
COc1ccc(-c2cc(C3CC3)nc(N)c2C#N)cc1 3.1%
CCSc1cc(C)nc2c(-c3ccccc3)c(C)nn12 4.39%
COc1cc2c(cc1OC)CN(C(=O)c1ccc(S(=O)(=O)N(C)c3ccccc3)cc1)CC2 16.1%
COc1cccc(C(C)(O)c2nc(-c3ccc(OC)c(OC)c3)cs2)c1 (stereo unspecified) 12%
COc1ccc([N+](=O)[O-])cc1NS(=O)(=O)c1cc(C(=O)N2CCN(C)CC2)ccc1OC 2.19%
COc1ccc(CCN(C)C/C=C/c2ccccc2[N+](=O)[O-])cc1OC 4.02%
Cc1ccc(NC(=O)Nc2ccc([N+](=O)[O-])cc2)nc1 -0.803%
COc1cc(-c2nc(Cc3ccccc3Cl)no2)cc(OC)c1OC 4.3%
C/C(=N\Nc1nc2ccccc2[nH]1)c1ccc(C)o1 -0.323%
COc1ccccc1N1CCN(C(=O)/C=C/c2ccco2)CC1 2.92%
COC(=O)[C@@H]1CCCN1C(=O)c1cc(COc2cccc3cccnc23)on1 -0.35%
COCc1cccc(-c2csc(C(C)(O)c3cccc(F)c3)n2)c1 (stereo unspecified) 0.448%
CCOC(=O)c1c(C)[nH]c(C)c1C(=O)COC(=O)c1sccc1C 0.504%
O=c1[nH]n(CC2COC3(CCCCC3)O2)c(=O)c2ccccc12 (stereo unspecified) 5.01%
CCCCCCSC1=C(C#N)C(c2ccc(O)cc2)CC(=O)N1 (stereo unspecified) -0.367%
C=CCSc1nc2c(c(=O)[nH]c(=O)n2C)n1CC 6.88%
COc1ccc(CCN(C)C(=O)CCc2nnc(-c3ccccc3)o2)cc1OC -0.272%
CCOCCCn1c(=NC(=O)c2cccnc2)c(C(=O)OCC)cc2c(=O)n3ccccc3nc21 1.76%
CCCOc1ccc2c(=O)c(-c3cc(C(=O)OC)oc3C)c(C)oc2c1 0.445%
COc1ccc(C2CC(c3ccc(OC)c(OC)c3)=NN2C(=O)c2ccccc2)cc1 (stereo unspecified) 28%
Cc1cc(C)n(-c2nnc3n2N=C(c2c[nH]c4ccccc24)CS3)n1 6.87%
Cc1nn(-c2ccccc2)c(Cl)c1/C=N/NC(N)=O 18.9%
CC(CCc1ccco1)NC(=O)c1cccc2c1C(=O)N(C1CCCCC1)C2 (stereo unspecified) 6.34%
CN(C)c1ccc(N=Nc2ccccc2C(=O)OCC(=O)Nc2ccccc2C(F)(F)F)cc1 4.63%
CCOC(=O)c1sc(NC(=O)/C=C/c2cnn(CC)c2C)c(C(=O)OCC)c1C 4.5%
COc1cc(C#Cc2ccc3cc(CCO)oc(=O)c3c2)cc(OC)c1 29.7%
CCOc1ncccc1C(=O)OCc1ccc(C(=O)OC)o1 3.21%
CCOC(=O)c1cnc2c(c(C)nn2CC)c1NC1CC1 13.8%
COc1ccc(Cn2c(SCC#N)nc3ccc(N4CCOCC4)cc3c2=O)cc1 19.6%
CCc1ccc(C(=O)COC(=O)c2cc([N+](=O)[O-])ccc2NCCO)cc1 11%
CSc1nnc(C)c(/C=C/Nc2ccc(F)cc2)n1 12.1%
COc1ccc(/C=N/n2c(-c3ccc(C)cc3)n[nH]c2=S)cc1OC 22.8%
NS(=O)(=O)c1cccc(NC(=O)Nc2ccccc2)c1 -0.735%
CCCc1cc(-c2ccc(O)c(OCC)c2)c(C#N)c(N)n1 10.5%
COc1cccc(OC)c1C(=O)Nc1ccc(C(=O)c2ccncc2)cc1 -0.423%
COc1ccc(C2=Nn3c(nnc3-c3ccco3)SC2)cc1 7.18%
CCOC(=O)c1c(NC(=O)COC)sc(C)c1C 3.9%
CC(C)Cn1cnc2c(SCc3ccccc3F)nc(N)nc21 5.83%
CCOC(=O)c1cn(-c2ccccc2)nc1-c1ccncc1 2.6%

Potency, active:
COc1ccc(C2=Nn3c(nnc3-c3ccccc3OC)SC2)cc1OC 5.8 µM
COc1ccc(-c2cnc3c(NC=O)cc(-c4ccccc4OC)cn23)cc1OC 8.2 µM
COCCNc1nc(Nc2ccc(C)cc2C)c2sccc2n1 9.2 µM
COc1cc(-c2cnc3c(NC=O)cc(-c4ccccc4Cl)cn23)cc(OC)c1OC 5.8 µM
OC(c1ccccc1)c1nc(-c2csc3ccccc23)cs1 (stereo unspecified) 7.31 µM
COc1ccc(CN(C)Cc2nc(Cc3ccccc3Cl)no2)cc1OC 16.4 µM
CCN(CC)CC(=O)Nc1scc2c1c(=O)oc1ccccc12 8.2 µM
